From PubChem BioAssay AID488857 (Sanford-Burnham Center for Chemical Genomics, 2010) come the findings set out here.

Hit rate of the full screen: of about 1,400 compounds, about 560 (40%) were called active. So high a share suggests a set chosen from earlier hits. The list shows a part of the results. A number with no mark means an inactive call.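 How the source made its calls: active means mean inhibition over duplicate tests at 10 µM above 50%; inactive means the rest.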

This test is described as follows: ASC/caspase-1 reporter retest in S. cerevisiae at one dose, specificity check for NALP1 project (AID 488857). The note with it: S. cerevisiae ASC/Caspase-1, beta-galactosidase luminescence, 24 h; at 10 µM; active compounds read high.
With `CC1CCCN(CCC(=O)c2ccc(Br)cc2)C1` (stereo not drawn), the inhibition was 45.8%. The figure for `Cc1cc(SC#N)cc(C)c1NC(=O)CCl` is 25.8%; for `CC(C)c1ccc(N2C(=O)CC(Sc3ncn[nH]3)C2=O)cc1` (stereo not drawn) it is 58.9% (active). As to `S=C1SCN(Cc2cccnc2)CN1Cc1cccnc1`, the inhibition was 89.2% (active). As to `COCCCNCCOc1ccc(C(C)(C)c2ccccc2)cc1`, the inhibition is 64.7% (active). Next, `CC1CC1C(=O)Nc1nc(-c2ccccc2)cs1` (stereo not drawn): 68.5% (active).

Regarding `Cc1ccc(S(=O)(=O)NCC(=O)N(CC(=O)NC(C)(C)C)Cc2cccs2)cc1`, the inhibition is 34.8%. For the compound `Nc1ccccc1-c1nc2ccccc2[nH]1`, the inhibition is 83% (active). Consider `O=C(Cn1c(=O)oc2ccccc21)Nc1ccc(Cl)cc1`, for which the inhibition is 33.4%. Take `Nc1[nH]ncc1N=Nc1ccc(Cl)cc1`: the inhibition is 64.8% (active).

As for `Cc1cc(Cl)c(OCCCCN2CCOCC2)c(Br)c1`, the inhibition was 30.6%. Next, `CCn1c(N2CCN(C(=O)C34CC5CC(CC(C5)C3)C4)CC2)nc2ccccc21`: 54.5% (active); `O=c1c(F)cn(C2CCCO2)c(=O)n1Cc1c(F)cccc1Cl` (stereo not drawn): 33.2%; `CC1CCN(c2nc(CN3CCCCC3)nc3scc(-c4ccccc4)c23)CC1`: 65.8% (active). Take `Nc1nc(-c2ccc(Oc3ccccc3)cc2)cs1`: the inhibition is 99.7% (active). As for `Cc1cccc(C)c1NC(=O)CSc1nc2ccccc2c(=O)[nH]1`, the inhibition was 34.6%. Turning to `Cc1occc1C(=O)Nc1c(F)c(F)c(F)c(F)c1F`, the inhibition was 38.6%. Next, `COC(=O)c1ccccc1NC(=O)CN1CCC(n2nnc3cc(F)ccc32)CC1`: 33.6%. Consider `O=C(Nc1cccc(-c2cn3ccccc3n2)c1)c1cccc(Cl)c1`, for which the inhibition was 58.9% (active). As for `O=C(CSCc1cnn(-c2ccccc2)c1-n1cccc1)NCc1ccc2c(c1)OCO2`, the inhibition is 57.3% (active). For the compound `Cc1ccc(Cn2nnnc2CN2CCC(c3nc4ccc(Cl)cc4[nH]3)CC2)cc1`, the inhibition is 31.4%.

Regarding `O=C(N/N=C/c1cc(Cl)ccc1O)c1ccc(Br)cc1`, the inhibition is 54.1% (active).

`O=C1CN(c2nnnn2-c2ccccc2)CCN1`: the inhibition was 40.9%. Turning to `COCCN(CCOC)c1ncnc2c1cnn2-c1ccc(Cl)cc1`, the inhibition was 69.3% (active). With `CN(C)CCCN(C(=O)c1sc2ccccc2c1Cl)c1nc2ccc(F)cc2s1`, the inhibition is 55.7% (active). Next, `Nc1c2c(nc3sc4c(c13)CCCC4)CCCCCC2`: 48.9%. Regarding `Cc1cccc(C)c1OCC(=O)Nn1c(=O)[nH]c2ccccc2c1=O`, the inhibition was 34.9%. Regarding `CS(=O)(=O)N(Cc1ccccc1)c1ccc(C(=O)Nc2ccc3c(c2)OCO3)cc1`, the inhibition was 36%. Next, `CCOc1ccc(OCCCCn2ccnc2)cc1`: 54.8% (active). As for `COc1ccc(/C=N/OC(=O)Nc2ccccc2)cc1[N+](=O)[O-]`, the inhibition is 32.5%. `CCOc1ccccc1C1CC(=O)NC(SCC(=O)Nc2nccs2)=C1C#N` (stereo not drawn): the inhibition is 10.7%. Consider `O=C1CCCc2ccccc2N1Cc1ccc(Cl)cc1Cl`, for which the inhibition was 31.8%. As for `Oc1ccccc1C1N=C(c2ccccc2)NC(c2ccccc2)=N1`, the inhibition is 28.9%. For `COc1ccc(N(CCC#N)S(=O)(=O)c2ccc(Cl)cc2)cc1`, the inhibition was 26.1%. Take `COc1cccc(CN2CCC(C(=O)N3CCN(c4ccccc4F)CC3)CC2)c1OC`: the inhibition is 32.3%. As for `O=C(Nc1nc(-c2ccco2)c(-c2ccco2)s1)C1CCC1`, the inhibition was 45.5%. In the case of `CCc1cccc2c(C(=O)COC(=O)c3ccc([N+](=O)[O-])s3)c[nH]c12`, the inhibition was 95.7% (active). Next, `Clc1ccc(N2CCN(c3cnc4ccccc4n3)CC2)cc1`: 29.9%; `O=C(CCl)Nc1nc(-c2ccco2)c(-c2ccco2)s1`: 26.5%; `Cc1ccc(CSCCNC(=O)CSCc2ccc([N+](=O)[O-])cc2)cc1`: 68.6% (active). For `FC(F)(F)C(F)(F)c1nnc2ccc(-n3ccnc3)nn12`, the inhibition is 33.5%.

Take `Cc1ccc2nc(N(CCCN(C)C)C(=O)CCc3ccccc3)sc2c1`: the inhibition is 54.9% (active). As for `COc1ccc(OC)c(N/C(=N/C(=S)Nc2ccccc2)Nc2nc(C)cc(C)n2)c1`, the inhibition is 34.1%. With `O=C(c1ccc(COc2ccccc2Br)cc1)N1CCCCC1`, the inhibition was 52.2% (active).

As to `COc1ccc(NC(=O)CC2Sc3ncnn3C2=O)cc1` (stereo not drawn), the inhibition was 75.8% (active). For `N#CCc1c(C#N)c(N)nc(N2CCN(Cc3ccc4c(c3)OCO4)CC2)c1C#N`, the inhibition was 37.5%. With `CCOc1ccccc1C(=O)Nc1cnn(Cc2ccc(F)cc2)c1`, the inhibition is 61.2% (active). For `CCOC(=O)C1(Cc2ccc(OC)cc2)CCN(C(=O)CCc2cnccn2)CC1`, the inhibition is 20.9%. With `Cc1cccc(Cn2c(C(C)(C)C)cc3cccnc32)c1`, the inhibition is 47.4%. The figure for `O=C1C(Cl)=C(N2CCN(c3ccccc3[N+](=O)[O-])CC2)C(=O)c2ccccc21` is 68.8% (active); for `Cc1cc(C)n(CCOc2ccc(Cl)cc2Cl)n1` it is 56.7% (active); for `COc1ccc(CC(C)N2CCN(Cc3ccccc3)CC2)c(OC)c1` (stereo not drawn) it is 39.7%. Take `Cc1ccc(C(C[N+](=O)[O-])c2c(C)[nH]n(-c3ccccc3)c2=O)cc1` (stereo not drawn): the inhibition was 82.5% (active). Consider `O=C(COC(=O)/C=C/c1cccs1)Nc1nc(-c2ccccc2)cs1`, for which the inhibition was 13.3%. On to `CCCOc1ccccc1NC(=O)/C=C/C(N)=O`, for which the inhibition is 58% (active). Take `CS(=O)(=O)N1CCC(C(=O)Nc2ccc3c(c2)OCO3)CC1`: the inhibition was 19.4%. In the case of `CCCC(=O)c1ccc(-c2ccccc2)cc1`, the inhibition was 57.2% (active). As for `COc1cc(OC)c(-c2nnc(-c3ccc(OC)c(OC)c3OC)o2)cc1OC`, the inhibition was 31%. As for `CNCc1ccccc1Sc1cc(O)ccc1O`, the inhibition is 24.2%. Turning to `COc1ccc(OCCCC(=O)Oc2ccc(OC)cc2)cc1`, the inhibition is 50.5% (active). The figure for `C#CCOc1c(Br)cc(/C=N/O)cc1OCC` is 17.9%.

In the case of `Fc1ccc(N2CCN(Cc3cnc(Oc4ccc(Br)cc4)s3)CC2)cc1`, the inhibition is 14.7%. Next, `COc1ccc(OC)c(NC(=O)c2sc3nc(Cc4ccccc4)cc(C(F)(F)F)c3c2N)c1`: 40.6%.

The term inhibition denotes the drop in the measured response relative to a control, in per cent.
